From PMC5700166

Target: T1, GST-Dm-Relish (Drosophila melanogaster, UniProt Q94527 99-473)
T1 sequence: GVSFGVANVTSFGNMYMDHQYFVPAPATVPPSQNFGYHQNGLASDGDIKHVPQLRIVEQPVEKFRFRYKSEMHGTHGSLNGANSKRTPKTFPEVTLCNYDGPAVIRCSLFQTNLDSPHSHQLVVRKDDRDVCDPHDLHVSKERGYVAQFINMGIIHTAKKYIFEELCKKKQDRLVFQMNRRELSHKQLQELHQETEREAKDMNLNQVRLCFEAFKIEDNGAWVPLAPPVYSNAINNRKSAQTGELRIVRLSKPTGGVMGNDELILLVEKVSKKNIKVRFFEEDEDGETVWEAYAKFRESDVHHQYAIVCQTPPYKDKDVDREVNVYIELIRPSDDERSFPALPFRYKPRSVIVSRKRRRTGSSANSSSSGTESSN
Test: protein-binding microarray (PBM); PBM: ~300 nM protein, 6 mM HEPES pH 7.8, 80 mM KCl, 0.5 mM EDTA, 0.5 mM EGTA, 6% glycerol, 35 ng/ul poly-dIdC, 1% milk, 1 h, room temperature; Ap Aiptasia and Nv Nematostella (sea anemones) / Co Capsaspora / Aq Amphimedon (sponge) / Dm Drosophila / Hu human; RHD is the Rel homology domain; high values mean tight binding
Conditions: dsDNA, one strand shown

Row | Sequence | binding signal
1 | CCGATTAACATCAGGAAAACACATGATGTTAATCGGGTCTTGATTCGCTTGACGCTGCTG | 2.56 z-score
2 | CCGATTAACATCAGGAAAGAACATGATGTTAATCGGGTCTTGATTCGCTTGACGCTGCTG | 3.57 z-score
3 | CCGATTAACATCACGTGTTTTCCTGATGTTAATCGGGTCTTGATTCGCTTGACGCTGCTG | 1.04 z-score
4 | CCGATTAACATCACAAAAAATTTTGATGTTAATCGGGTCTTGATTCGCTTGACGCTGCTG | 2.12 z-score
5 | CCGATTAACATCAAGTGATTTCCTGATGTTAATCGGGTCTTGATTCGCTTGACGCTGCTG | 4.18 z-score
6 | CCGATTAACATCAGTGAACCACATGATGTTAATCGGGTCTTGATTCGCTTGACGCTGCTG | 5.69 z-score
7 | CCGATTAACATCAGCGTGACTTTTGATGTTAATCGGGTCTTGATTCGCTTGACGCTGCTG | 1.47 z-score
8 | CCGATTAACATCAGGATTTTACATGATGTTAATCGGGTCTTGATTCGCTTGACGCTGCTG | 3.35 z-score
9 | CCGATTAACATCACGTTTTTTCCTGATGTTAATCGGGTCTTGATTCGCTTGACGCTGCTG | 1.57 z-score
10 | CCGATTAACATCAGTATTTTCCATGATGTTAATCGGGTCTTGATTCGCTTGACGCTGCTG | 1.33 z-score
11 | CCGATTAACATCACGTAAATCCATGATGTTAATCGGGTCTTGATTCGCTTGACGCTGCTG | 1 z-score
12 | CCGATTAACATCAGGAATATACATGATGTTAATCGGGTCTTGATTCGCTTGACGCTGCTG | 2.59 z-score
13 | CCGATTAACATCAGGCGGTAAGGTGATGTTAATCGGGTCTTGATTCGCTTGACGCTGCTG | 1.01 z-score
14 | CCGATTAACATCAAGTAGTTTCCTGATGTTAATCGGGTCTTGATTCGCTTGACGCTGCTG | 2.37 z-score
15 | CCGATTAACATCACAAAATTCCATGATGTTAATCGGGTCTTGATTCGCTTGACGCTGCTG | 1.67 z-score
16 | CCGATTAACATCAAATAAATTCCTGATGTTAATCGGGTCTTGATTCGCTTGACGCTGCTG | 1.27 z-score
17 | CCGATTAACATCACGTAGTTTCCTGATGTTAATCGGGTCTTGATTCGCTTGACGCTGCTG | 1.46 z-score
18 | CCGATTAACATCAGGAAAATTACTGATGTTAATCGGGTCTTGATTCGCTTGACGCTGCTG | 1.67 z-score
19 | CCGATTAACATCACAACGGAATGTGATGTTAATCGGGTCTTGATTCGCTTGACGCTGCTG | 1.37 z-score
20 | CCGATTAACATCACAATACACGCTGATGTTAATCGGGTCTTGATTCGCTTGACGCTGCTG | 1.05 z-score

Row | Sequence | binding signal
21 | CCGATTAACATCACGGAATGTACTGATGTTAATCGGGTCTTGATTCGCTTGACGCTGCTG | 1.8 z-score
22 | CCGATTAACATCACGTTCTTTCCTGATGTTAATCGGGTCTTGATTCGCTTGACGCTGCTG | 2.3 z-score
23 | CCGATTAACATCAGGAATTCACATGATGTTAATCGGGTCTTGATTCGCTTGACGCTGCTG | 5.7 z-score
24 | CCGATTAACATCACGTATTTTCCTGATGTTAATCGGGTCTTGATTCGCTTGACGCTGCTG | 1.2 z-score
25 | CCGATTAACATCACGTTATTTCCTGATGTTAATCGGGTCTTGATTCGCTTGACGCTGCTG | 1.09 z-score
26 | CCGATTAACATCAGTAAAATCCATGATGTTAATCGGGTCTTGATTCGCTTGACGCTGCTG | 1.44 z-score
27 | CCGATTAACATCAGAATTTCCTATGATGTTAATCGGGTCTTGATTCGCTTGACGCTGCTG | 1.23 z-score
28 | CCGATTAACATCATGGTACTTGTTGATGTTAATCGGGTCTTGATTCGCTTGACGCTGCTG | 1.26 z-score
29 | CCGATTAACATCACTTAGTACGGTGATGTTAATCGGGTCTTGATTCGCTTGACGCTGCTG | 1.1 z-score
30 | CCGATTAACATCAAAAAAATTACTGATGTTAATCGGGTCTTGATTCGCTTGACGCTGCTG | 3.61 z-score
31 | CCGATTAACATCACCCGAGTGCGTGATGTTAATCGGGTCTTGATTCGCTTGACGCTGCTG | 1.01 z-score
32 | CCGATTAACATCATTTACATTCGTGATGTTAATCGGGTCTTGATTCGCTTGACGCTGCTG | 1.06 z-score
33 | CCGATTAACATCAGGAAATTCACTGATGTTAATCGGGTCTTGATTCGCTTGACGCTGCTG | 1.48 z-score
34 | CCGATTAACATCAGAAAATTACATGATGTTAATCGGGTCTTGATTCGCTTGACGCTGCTG | 3.43 z-score
35 | CCGATTAACATCACTGGAAATTCTGATGTTAATCGGGTCTTGATTCGCTTGACGCTGCTG | 1.59 z-score
36 | CCGATTAACATCAGTGTGCTTCTTGATGTTAATCGGGTCTTGATTCGCTTGACGCTGCTG | 1.67 z-score
37 | CCGATTAACATCAAGGAAAATACTGATGTTAATCGGGTCTTGATTCGCTTGACGCTGCTG | 1.2 z-score
38 | CCGATTAACATCAAGTACATTCCTGATGTTAATCGGGTCTTGATTCGCTTGACGCTGCTG | 2.21 z-score
39 | CCGATTAACATCAGTGGTTACCATGATGTTAATCGGGTCTTGATTCGCTTGACGCTGCTG | 2.13 z-score
